Laboratory results reported in PubChem BioAssay AID431 (Sanford-Burnham Center for Chemical Genomics, 2006).
About 1,100 (1.7%) of roughly 63,000 compounds were called active. The entries come from a sample that favours actives as a whole. Measured potencies and affinities stand elsewhere. A number with no mark means an inactive call.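 Rule for the calls: active = compounds whose percent cytotoxicity in the single-dose primary screen, scaled between solvent and toxic-drug controls, exceeds 50; inactive = the rest.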

assay: cytotoxicity in KRAS-transformed pancreatic duct cells, primary screen, cell-based, fluorescence, HTS (AID 431); details: HPDE-C7K KRASV12 cells, Alamar Blue viability, 48 h; at 10 µM; stronger effect = higher value;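 note: 0% = DMSO solvent wells and 100% = doxorubicin-treated wells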

| Structure (SMILES) | cytotoxicity |
| --- | --- |
| CCc1[nH]c(C)c(C(C)=O)c1C | 65.5% (active) |
| CCCn1nnc(NC(=O)COc2ccccc2Cl)n1 | 8.6% |
| COc1ccc(C(=O)Oc2c(CN3CCOCC3)cc(Cl)c3cccnc23)cc1OC | 13.7% |
| COc1cccc(-c2nc(N3CCCCC3)c3ccccc3n2)c1O | -18.8% |
| N=c1c(S(=O)(=O)c2ccccc2)cc2c(=O)n3ccccc3nc2n1Cc1ccco1 | 4.6% |
| CCOC(=O)Cn1cnc2c(nnn2Cc2ccc(Cl)cc2)c1=O | -1% |
| Cc1cccc(C)c1NC(=O)CSc1nnc(Cn2nnc(-c3ccccc3)n2)n1-c1ccccc1 | -8.4% |
| Cc1ccc(C)c(N2CCN(C(=O)c3ccc(CS(=O)(=O)c4ccccc4C)o3)CC2)c1 | 52.8% (active) |
| CC1Cc2nc(SCC(=O)NCc3ccco3)n(-c3ccccc3)c(=O)c2S1 (configuration not stated) | 3.1% |
| COc1ccccc1NC(=O)N(Cc1ccco1)Cc1cc2cc(C)cc(C)c2[nH]c1=O | 74.7% (active) |
| CC(C)(C)c1ccc(Cn2nnc3c(=O)[nH]c(C4CCN(C(=O)Cc5cccs5)CC4)nc32)cc1 | 8.5% |
| O=C(Nc1ccccc1C(=O)NCc1ccco1)c1ccco1 | 7.2% |
| O=S(=O)(Nc1cccc2ncccc12)c1cccs1 | 25.3% |
| Cn1c(NCCCN2CCOCC2)nc2c1c(=O)n(Cc1ccc(Cl)cc1Cl)c(=O)n2C | 50.6% (active) |
| O=C(N1CCN(c2ccccn2)CC1)N1c2ccccc2Sc2ccccc21 | 66.6% (active) |
| C(=C\c1ccccc1)/CN1CCN(C(c2ccccc2)c2ccccc2)CC1 | 2.8% |
| Cc1cc(Cl)ccc1OCCCC(N)=O | -7% |
| O=C(Nc1ccc2c(c1)OCO2)c1ccc(Br)c(S(=O)(=O)N2CCCC2)c1 | 14.5% |
| COc1ccc(Cl)c(S(=O)(=O)N2CCCC2)c1 | -3.5% |
| CCC(C)[C@@H](C(=O)Nc1ccc(OC)c(OC)c1)N1Cc2ccccc2C1=O (some centres not stated) | -0.4% |
| Cc1cccc2cc(CN(CC3CCCO3)C(=O)c3ccncc3)c(=O)[nH]c12 (configuration not stated) | 7.7% |
| CCc1ccc(-n2c(O)cnc2Nc2nc(C)cc(C)n2)cc1 | -3% |
| O=C(CSc1ncnc2sc3c(c12)CCCCC3)NCc1ccco1 | 1.1% |

| Structure (SMILES) | cytotoxicity |
| --- | --- |
| COc1cc(Cl)c(C)cc1NC(=O)CSc1nnc(-c2ccccn2)n1Cc1ccco1 | -4.6% |
| COCCCn1cnc2c(c1=O)c1nc3ccccc3nc1n2-c1ccc(C)cc1 | -9.5% |
| COc1cccc(C2=CC(c3cccc(OC)c3OC)n3nnnc3N2)c1 (configuration not stated) | 58.1% (active) |
| CCOC(=O)c1c(N)sc2c(O)c(Br)ccc12 | 13.7% |
| CC(C)(C)C(=O)/C=C(N)/C=C/c1ccccc1 | -7% |
| CN(C)c1ccc(-c2nn3c(-c4ccc(Cl)cc4)nnc3s2)cc1 | -7.1% |
| CCOC(=O)c1sc(NCCNc2nc(C)c(C(=O)OCC)s2)nc1C | 1% |
| CCS(=O)(=O)N1CCN(c2cccc(C)c2C)CC1 | -2.5% |
| O=C(O)C1CCN(c2nc(-c3ccccc3)nc3c2oc2ccccc23)CC1 | 27.2% |
| O=C(O)C1C2CCC(C2)C1C(=O)NCCCn1ccnc1 (configuration not stated) | -7.9% |
| Clc1ccc(OCCn2ccnc2)c(Cl)c1 | -10.5% |
| COc1ccc(S(=O)(=O)Nc2cccc(Cl)c2)cc1OC | 9.4% |
| O=C(NCCCN1CCCC1=O)C1CCN(S(=O)(=O)N2CCOCC2)CC1 | -9.6% |
| Cc1ccc(C(=O)Nc2ncc(Cc3ccccc3)s2)o1 | 51.3% (active) |
| COc1cc(OC)cc(-c2nnc(SCC(=O)N3c4ccccc4Sc4ccccc43)o2)c1 | -24.8% |
| CN(C)CCCNc1ncnc2c1cnn2-c1ccccc1 | 0.7% |
| CCC1CCCCN1c1nc(-c2ccncc2)nc2ccccc12 (configuration not stated) | -15.6% |
| CCOC(=O)N1CCN(C(=O)CCS(=O)(=O)c2ccc(Br)s2)CC1 | -3.8% |
| Cc1cc(C)cc(NC(=O)Cn2ncn3c(cc4ccccc43)c2=O)c1 | -13.3% |
| COc1ccc(C2CC(=O)c3c(C)nc(N4CCN(Cc5ccccc5)CC4)nc3C2)cc1OC (configuration not stated) | 39.3% |
| FC(F)(F)c1cccc(-c2ccc(-c3csnn3)o2)c1 | -13.4% |
| CCc1nc(NCC2CCCO2)c(C#N)c2c1COC(C)(C)C2 (configuration not stated) | -3% |
| CSc1ccc(S(=O)(=O)Nc2ccc3c(c2)OCCO3)cc1 | 9.5% |

| Structure (SMILES) | cytotoxicity |
| --- | --- |
| Cc1ccc(C(C)C)cc1S(=O)(=O)NCc1cccnc1 | 0.8% |
| CCOc1ccc(N2C(=O)c3ccc(C(=O)OCc4c(C)noc4C)cc3C2=O)cc1 | -4.2% |
| COc1cc(C2C(C#N)=C(C)NC3=C2C(=O)CC(C)(C)C3)ccc1O (configuration not stated) | -10.6% |
| CCCCNC(=O)c1sc(=S)n2c1[nH]c(=O)c1ccccc12 | 62.6% (active) |
| C=CCn1c(SCc2csc(C)n2)nc2sc3c(c2c1=O)CCCCC3 | 2.5% |
| O=C(CN(Cc1ccccc1F)S(=O)(=O)c1ccc(Cl)cc1)NCCCO | -0.2% |
| COc1cccc(NC(=O)CN2CCN(S(=O)(=O)c3ccc(C(C)C)cc3)CC2)c1 | -4.2% |
| COc1ccc(C(=O)CN2C(=O)NC3(CCCc4ccccc43)C2=O)cc1OC (configuration not stated) | 3.3% |
| CCOC(=O)CCc1c(C)n(CC)c2ncnn2c1=O | 2.5% |
| O=C(Nc1ccccc1)NC1(C(=O)NCCCN2CCOCC2)CCCCC1 | 0.6% |
| COC(=O)C1=C(C)NC(=O)CC1c1cccc(Cl)c1Cl (configuration not stated) | -0.8% |
| Cc1ccc2c(c1)c1c3n2CCN(C(=O)C2CC2)C3CCC1 (configuration not stated) | -2.9% |
| CON(C)c1nc(Oc2ccc(=O)[nH]n2)nc(N(C)C)n1 | -15.6% |
| O=C(Cn1c(=O)n2ncnc2c2c3c(sc21)CCCC3)c1ccccc1 | -20.6% |
| Nc1c(C(=O)NCCN2CCOCC2)c2nc3ccccc3nc2n1-c1ccccc1 | -0.8% |
| Cc1ccc(-c2csc3nnc(SCC(=O)Nc4nsc(-c5ccccc5)n4)n23)cc1 | -0.3% |
| CO[C@H]1C[C@@H]2CC[C@@H](C)[C@@](O)(O2)C(=O)C(=O)N2CCCC[C@H]2C(=O)O[C@H]([C@H](C)C[C@@H]2CC[C@@H](O)[C@H](OC)C2)CC(=O)[C@H](C)C=C(C)[C@@H](O)[C@@H](OC)C(=O)[C@H](C)C[C@H](C)C=CC=CC=C1C | 91% (active) |
| CCOc1ccc(N2Cc3ncccc3C2=O)cc1 | -0.1% |
| CC1CC(C)CN(C(=O)Cn2c(=O)n(CCCCC(=O)NC3CCCC3)c(=O)c3ccccc32)C1 (configuration not stated) | -3.9% |
| CCCCOC(=O)c1ccc(NC(=O)c2cnccn2)cc1 | 10.3% |
| O=C(Cc1cccs1)N1CCCC(c2nc3c(nnn3Cc3ccc(F)cc3)c(=O)[nH]2)C1 (configuration not stated) | 8.4% |
| O=C(CCOc1ccccc1)OCC(=O)c1cc2ccccc2o1 | -20.1% |
| C=CCOC(=O)C1=C(C)NC(SCC(=O)Nc2ccc(C)c(Cl)c2)=C(C#N)C1c1ccco1 (configuration not stated) | -1.3% |

| Structure (SMILES) | cytotoxicity |
| --- | --- |
| Cc1ccc(-c2noc(CCC(=O)N3CCCC3)n2)cc1 | -6.9% |
| COc1cccc(C(=O)Nc2ccc(NC(=O)C(C)(C)C)cn2)c1 | 19.5% |
| O=C(CCNC(=O)Cn1ccc2ccccc2c1=O)NCCCN1CCN(c2ccccc2F)CC1 | -16.9% |
| CSc1nc2ccc(NS(=O)(=O)c3ccc(Cl)s3)cc2s1 | 54.6% (active) |
| Cc1cc(C(=O)OCC(=O)c2c(N)n(C)c(=O)n(C)c2=O)c(C)n1-c1ccccc1 | 1.3% |
| CCOc1cc(C)c(Cl)cc1S(=O)(=O)n1nnc2ccccc21 | 52.2% (active) |
| COc1ccc(CCN2C(=O)c3[nH]nc(-c4ccccc4O)c3C2c2cccc(O)c2)cc1OC (configuration not stated) | 63.4% (active) |
| O=C(COc1ccccc1)Nc1nc2ccccc2[nH]1 | -1.5% |
| O=C1NCCN1C(=O)C12CC3CC(CC(C3)C1)C2 | -2.7% |
| Cc1ccc(NC(=O)Cn2c(=O)n(Cc3ccco3)c(=N)c3c4c(sc32)COC(C)(C)C4)cc1 | 23% |
| Cc1ccc(C(=O)CSc2nnc(CNc3ccc(C)cc3C)n2Cc2ccco2)cc1 | 30.1% |
| CCSc1nc2sc3c(c2c2nnc(SCC(=O)NCc4ccco4)n12)CCCC3 | 8.1% |
| COc1cc2c(cc1OC)C(/C(C#N)=N\O)=NC(C)(C)C2 | 7% |
| CC(C)CCNc1ncnc2c1nnn2Cc1ccccc1Cl | -8.2% |
| CCOc1ccc(C(=O)COC(=O)CC)cc1 | -1.3% |
| CCN(CC)c1ccc(NC(=O)c2cc(OC)cc(OC)c2)c(C)c1 | 59.9% (active) |
| COC(=O)c1ccc(-n2nnnc2SCC(=O)N2CCCCC2)cc1 | -30.4% |
| Cn1c(C(=O)NCCc2c[nH]c3ccccc23)cc2sccc21 | 6.9% |
| CCn1c(C(=O)NCc2ccccn2)cc2sccc21 | -5.6% |
| CC(C)(C)OC(=O)N1CCC[C@H]1C(=O)NCC1CCC(C(=O)O)CC1 (some centres not stated) | 7.4% |
| Fc1ccc(-c2nnc(SCc3ncc(-c4ccccc4)o3)n2CC2CCCO2)cc1 (configuration not stated) | -17.5% |
| CN1CCN(S(=O)(=O)c2ccc(NC(=O)c3ccc(Br)o3)cc2)CC1 | -14.1% |
| CCc1nc(NC2CCCCC2)c(C#N)c2c1COC(C)(C)C2 | 62% (active) |
